# Source: PubChem BioAssay (NCATS)
# Results filed as inconclusive are left out. A call without a number means that no potency is given here. Unmarked numbers belong to inactive results. Active and inactive are the calls of the source. Calls follow the shape of the dose curve; as a rule, active = well fitted cell-killing curve with a large enough effect; inconclusive = small, poorly fitted or top-dose-only effect, or effect the other way; inactive = no such curve, though single readings can be large or run the other way.
# Test: Viability qHTS for spleen associated tyrosine kinase inhibitor (SYKi) drug resistant MV4-11 cells (AID 1963824); also: nearly all actives have a fitted effect of over 35% in size
# Settings: SYKi-resistant MV4-11 viability, CellTiter-Glo, 72 h; series mostly up to 45 µM
# In short: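 CellTiter-Glo luminescence, read 10 min after reagent addition, reports viability after a 72 hr compound exposure. Cells are an MV4-11 line made resistant to SYK inhibition, seeded at 500 per well onto compound-containing plates.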
# Potency is read from the fitted curve at half-maximal effect.
SMILES,Potency,"viability, % of control"
Cc1cc2c(c(=O)o1)C=C1CC[C@H]([C@H](C)Cn3cnc(=N)c4[nH]cnc43)C[C@@H]1O2,inactive,–
CC1C(=O)OCC2=CC[N+]3([O-])CCC(OC(=O)C(C)(O)C1(C)O)C23 (stereo not drawn),inactive,–
Cc1cc(C)nc(SCC(=O)Nc2ncc(Cc3cccc4ccccc34)s2)n1,10.3 µM (active),–
CNCCC=C1c2ccccc2CCc2ccccc21,14.6 µM (active),–
C[C@@H]1O[C@@H](O[C@H]2[C@H](O)[C@@H](C(=O)O)O[C@@H](O[C@H]3CC[C@@]4(C)C(CC[C@]5(C)C4CC=C4C6CC(C)(C)CC[C@]6(C(=O)O)CC[C@]45C)C3(C)C)[C@@H]2O[C@@H]2O[C@H](CO)[C@@H](O)[C@H](O)[C@H]2O)[C@H](O)[C@H](O)[C@H]1O (stereo partly drawn),–,81.7% [at 9.25 µM]
OC[C@H]1O[C@@H](OC/C=C/c2ccc(O)cc2)[C@H](O)[C@@H](O)[C@@H]1O,inactive,–
CC[C@H]1OC(=O)[C@H](C)C(=O)[C@H](C)[C@@H](OC2O[C@H](C)C[C@H](N(C)C)[C@H]2O)[C@@H](C)C[C@@H](C)C(=O)/C=C/[C@]1(C)O (stereo partly drawn),inactive,–
COC(=O)C12C(=O)C(C)=C(O)C1(C)C(C)=CC1C3(CO)CCC(O)C(C)(C)C3CCC12C (stereo not drawn),inactive,–
CC1=C(C)C(=O)OC(C(C)C2C(O)CC3C4C5OC5C5(O)CC(OC6OC(CO)C(O)C(O)C6O)CC(O)C5(C)C4CCC32C)C1 (stereo not drawn),inactive,–
CCN(CC)C(C)CN1c2ccccc2Sc2ccccc21 (stereo not drawn),inactive,–
COc1cc([C@H]2OC[C@]3(OC(C)=O)[C@@H](c4ccc(O[C@@H]5O[C@H](CO)[C@@H](O)[C@H](O)[C@H]5O)c(OC)c4)OC[C@H]23)ccc1O,inactive,–
C=C1C(OC(C)=O)C(=O)C2C(C)(C)C(O)CCC2(C)C1CC(OC(C)=O)/C(C)=C/COC(C)=O (stereo not drawn),inactive,–
CC1=C[C@H](O)[C@H]2C(C)(C)CCC[C@]2(C)[C@@]1(O)CO,4.11 µM (active),–
CC1(C)SC2C(NC(=O)[C@H](NC(=O)N3CCNC3=O)c3ccccc3)C(=O)N2C1C(=O)O (stereo partly drawn),inactive,–
O=C(Cc1ccccc1)OC[C@H]1O[C@H](O[C@H]2O[C@H](CO)[C@@H](O)[C@H](O)[C@H]2O)[C@H](O)[C@@H](O)[C@@H]1O,inactive,–
O=C1O[C@H](C(O)CO)C(=O)C1=O (stereo partly drawn),inactive,–
COC(=O)[C@H](O)[C@H]1C(C)(C)[C@H](OC(=O)C(C)C)[C@@]2(O)C(=O)[C@]1(C)C1CC[C@]3(C)C(CC(=O)O[C@H]3c3ccoc3)[C@]13O[C@@H]32 (stereo partly drawn),inactive,–
CC1(C)OC(=O)C(OCC2CC2)=C1c1ccc(S(C)(=O)=O)cc1,inactive,–
O=C(CC12CC3CC(CC(C3)C1)C2)Nc1cccc2nc(NCCNCCO)ccc12,16.4 µM (active),–
Cc1cc(C(=O)N2Cc3cnn(C)c3Nc3ccccc32)ccc1CNC(=O)N1CCC[C@H]1C(=S)N1CCCN(C)CC1,inactive,–
C/C=C1\[C@H](OC2OC(COC3OC(CO)C(O)C(O)C3O)C(O)C(O)C2O)OC=C(C(=O)OC)[C@H]1CC(=O)OCCc1ccc(O)cc1 (stereo partly drawn),inactive,–
Cc1c[nH]c2nccc(Oc3c(F)cc(Nc4cc(Cl)nc(N)n4)cc3F)c12,0.731 µM (active),–
COc1cc(C(=O)OCC2=CCC3C(C(=O)O)=COC(O[C@@H]4O[C@H](CO)[C@@H](O)[C@H](O)[C@H]4O)C23)ccc1O (stereo partly drawn),inactive,–
COc1ccc(Oc2c(Cl)cnn(-c3cc(C)cc(C)c3)c2=O)cc1,2.06 µM (active),–
CC(C)(O)C(O)C(=O)OCc1ccc(O[C@@H]2O[C@H](CO)[C@@H](O)[C@H](O)[C@H]2O)cc1 (stereo partly drawn),inactive,–
CN1CC[C@@H](c2c(O)cc(O)c3c(=O)cc(-c4ccc(C(F)(F)F)cc4Cl)oc23)[C@@H]1CO,18.4 µM (active),–
C[C@@H]1O[C@@H](O[C@@H]2[C@@H](O)[C@H](O[C@@H]3[C@@H](O)[C@@H](O)[C@H](O[C@H]4[C@H](OC(=O)[C@]56CCC(C)(C)C[C@H]5C5=CCC7[C@@]8(C)C[C@H](O)[C@H](O[C@@H]9O[C@H](C(=O)O)[C@@H](O)[C@H](O)[C@H]9O)[C@@](C)(CO)C8[C@H](O)C[C@@]7(C)[C@]5(C)CC6)OC[C@H](O)[C@@H]4O)O[C@H]3C)OC[C@H]2O)[C@H](O)[C@H](O)[C@H]1O (stereo partly drawn),–,89.9% [at 9.25 µM]
CC1(C(=O)O)CCCC2(C)C3=CCC4CC3(CCC12)CC4CO (stereo not drawn),inactive,–
